# According to PubChem BioAssay (NCATS):
# A number with no mark means an inactive call. Inconclusive results are not listed. Entries that show only a call come without a potency. The source made the active and inactive calls. Unless noted, calls follow the shape of the dose curve; as a rule, active = well fitted curve in the direction sought with a large enough effect; inconclusive = small, poorly fitted or top-dose-only effect, or another doubt; inactive = no such curve, though single readings can be large; an effect the other way counts as inactive or inconclusive.
# Key:
# [1] = biological target: ATP-dependent 6-phosphofructokinase (Trypanosoma brucei brucei) (UniProt O15648); assay: qHTS Assay to Find Inhibitors of T. brucei phosphofructokinase: hit validation (AID 492961);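 also: luminescence reports ADP formed as PFK phosphorylates fructose-6-phosphate with ATP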
# Sequence of ATP-dependent 6-phosphofructokinase (Trypanosoma brucei brucei) (O15648 whole entry, looked up): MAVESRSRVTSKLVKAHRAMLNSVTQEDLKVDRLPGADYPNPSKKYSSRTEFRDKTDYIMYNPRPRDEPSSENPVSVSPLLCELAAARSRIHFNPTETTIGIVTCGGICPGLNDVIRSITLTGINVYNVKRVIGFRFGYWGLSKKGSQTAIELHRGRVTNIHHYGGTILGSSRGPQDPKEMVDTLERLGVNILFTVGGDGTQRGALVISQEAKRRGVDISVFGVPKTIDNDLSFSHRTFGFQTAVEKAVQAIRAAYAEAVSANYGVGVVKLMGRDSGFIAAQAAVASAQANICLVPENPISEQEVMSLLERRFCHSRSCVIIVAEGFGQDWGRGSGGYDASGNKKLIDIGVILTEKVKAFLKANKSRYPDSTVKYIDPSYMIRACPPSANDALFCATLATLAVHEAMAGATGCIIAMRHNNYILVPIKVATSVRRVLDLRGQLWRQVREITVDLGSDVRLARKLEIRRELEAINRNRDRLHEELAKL
# In short: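 Reaction: 0.1 M triethanolamine pH 8.0, 5 mM MgCl2, F6P 0.5 mM, ATP 0.1 mM, PFK 1.25 nM, 45 min RT. Read-out: ADP-Glo luminescence. Analysis: concentration-response fits, classed by r2 and efficacy.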
# [2] = S16 Schwann cell PMP22 intronic element firefly luciferase assay (AID 624032); also: nearly all actives have a fitted effect of over 30% in size; also: potency is read from the fitted curve at half-maximal effect
# In short: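 Rat S16 Schwann cells stably carrying a PMP22 intronic element-driven Fluc reporter were seeded overnight, then exposed to compounds for 24 h at 37 °C. Luminescence was normalized to PTC124 (positive control) and DMSO (0% activity).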
# CP286 = assay: qHTS profiling for inhibitors of Plasmodium falciparum proliferation (AID 504749); also: nearly all actives have a fitted effect of over 60% in size; also: potency is read from the fitted curve at half-maximal effect; details: P. falciparum in erythrocytes, SYBR Green DNA, 72 h; series mostly up to 12.8 µM
# In short: (§1)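 Parasite proliferation within erythrocytes, 72 h exposure. Endpoint: SYBR Green I fluorescence after overnight lysis at room temperature. Controls: 0.29 uM artemisinin, DMSO.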
# CP335 = assay: as above; details: P. falciparum in erythrocytes, SYBR Green DNA, 72 h; series mostly up to 12.8 µM
# In short: as §1
# P93_24 = assay: as above; details: P. falciparum in erythrocytes, SYBR Green DNA, 72 h; series mostly up to 12.8 µM
# In short: as §1
# P94_40 = assay: as above; details: P. falciparum in erythrocytes, SYBR Green DNA, 72 h; series mostly up to 12.8 µM
# In short: as §1
# PAD = assay: as above; details: P. falciparum in erythrocytes, SYBR Green DNA, 72 h; series mostly up to 12.8 µM
# In short: as §1
# TAB109 = assay: as above; details: P. falciparum in erythrocytes, SYBR Green DNA, 72 h; series mostly up to 12.8 µM
# In short: as §1
# [3] = biological target: Cytochrome P450 1A2 (Homo sapiens) (UniProt P05177); assay: p450-cyp1a2 (AID 410; calls by dose curve; also: potency is read from the fitted curve at half-maximal effect)
# Sequence of Cytochrome P450 1A2 (Homo sapiens) (P05177 whole entry, looked up): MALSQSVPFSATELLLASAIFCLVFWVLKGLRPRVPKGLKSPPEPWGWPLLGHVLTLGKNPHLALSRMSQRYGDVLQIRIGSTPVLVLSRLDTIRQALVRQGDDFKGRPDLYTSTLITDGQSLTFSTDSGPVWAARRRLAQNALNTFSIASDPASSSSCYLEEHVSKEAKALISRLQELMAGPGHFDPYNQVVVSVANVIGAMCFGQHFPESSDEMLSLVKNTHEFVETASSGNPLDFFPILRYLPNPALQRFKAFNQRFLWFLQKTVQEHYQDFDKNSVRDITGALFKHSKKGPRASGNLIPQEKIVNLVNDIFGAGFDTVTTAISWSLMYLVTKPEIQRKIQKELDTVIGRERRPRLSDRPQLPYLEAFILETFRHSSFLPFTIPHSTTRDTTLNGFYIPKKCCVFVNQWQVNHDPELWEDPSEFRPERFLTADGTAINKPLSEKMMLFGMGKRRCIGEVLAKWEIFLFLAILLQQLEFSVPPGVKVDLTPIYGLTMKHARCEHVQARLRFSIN
# In short: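 Luminescent readout of luciferin formed from Luciferin-ME by human CYP1A2; data normalized against complete inhibition by 57 uM furafylline. Enzyme 20nM, substrate 100uM at Km, 100mM KPO4 buffer, 60 min reaction at room temperature.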
# [4] = biological target: Cytochrome P450 3A4 (Homo sapiens) (UniProt P08684); assay: qHTS Assay for Activators of Cytochrome P450 3A4 (AID 885); also: nearly all actives have a fitted effect of over 65% in size
# Sequence of Cytochrome P450 3A4 (Homo sapiens) (P08684 whole entry, looked up): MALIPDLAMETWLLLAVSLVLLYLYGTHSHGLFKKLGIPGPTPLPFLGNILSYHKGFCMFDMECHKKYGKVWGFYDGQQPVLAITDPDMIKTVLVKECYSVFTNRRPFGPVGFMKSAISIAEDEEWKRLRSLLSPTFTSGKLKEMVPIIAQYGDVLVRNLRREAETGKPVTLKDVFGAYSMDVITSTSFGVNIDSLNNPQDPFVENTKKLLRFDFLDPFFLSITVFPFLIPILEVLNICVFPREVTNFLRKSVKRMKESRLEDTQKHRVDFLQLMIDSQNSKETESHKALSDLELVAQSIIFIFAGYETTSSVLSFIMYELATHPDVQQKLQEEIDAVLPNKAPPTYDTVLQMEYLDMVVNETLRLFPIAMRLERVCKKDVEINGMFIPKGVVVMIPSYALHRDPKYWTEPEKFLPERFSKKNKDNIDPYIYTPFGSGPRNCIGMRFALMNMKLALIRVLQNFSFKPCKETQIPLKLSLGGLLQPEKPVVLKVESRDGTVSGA
# In short: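 20nM CYP3A4 + 25uM Luciferin-PPXE (=KM), 200mM KPO4; cpd 10 min RT; NADPH regen, 60 min RT; stop w/ detection buffer, 20 min; luminescence. Normalized to 57 uM ketoconazole.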
# [5] = qHTS Assay for Identification of Small Molecule Agonists for Hypoxia Response Element Signaling Pathway (AID 914; active = well fitted activation curve with a large enough effect in the signal ratio, with a control signal flat, not every such curve was filed as active; the % refers to the signal ratio); details: ME-180 HRE-bla reporter, beta-lactamase ratio, CoCl2, 17 h; activation: active compounds read high
# In short: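 ME-180 cells carrying an HRE-driven beta-lactamase reporter were treated with compounds in a titration series plus an EC50 level of CoCl2 for 17 h at 37 degrees Celsius; CCF4 readout as the 460nm/530nm ratio gave AC50 values.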
# [6] = Confirmation and Secondary Assay for Modulators of Hemoglobin Beta Chain Splicing at IVS2 705 locus (AID 930);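 also: HeLa cells stably expressing the EGFP-705 splicing reporter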
# In short: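 HeLa cells stably carrying EGFP interrupted by mutant beta-globin IVS2-705 intron (CMV-driven) were seeded at 500 cells/well, treated next day with compound for 2 days at 37C; corrected splicing restores EGFP, read as total peak GFP intensity per well.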
# DIV14 = assay: qHTS profiling for inhibitors of Plasmodium falciparum proliferation (AID 504749); also: nearly all actives have a fitted effect of over 60% in size; also: potency is read from the fitted curve at half-maximal effect; details: P. falciparum in erythrocytes, SYBR Green DNA, 72 h; series mostly up to 12.8 µM
# In short: as §1
# DIV17 = assay: as above; details: P. falciparum in erythrocytes, SYBR Green DNA, 72 h; series mostly up to 12.8 µM
# In short: as §1
# [7] = biological target: Cytochrome P450 2D6 (Homo sapiens) (UniProt P10635); assay: qHTS Assay for Inhibitors and Substrates of Cytochrome P450 2D6 (AID 891); also: potency is read from the fitted curve at half-maximal effect; nearly all actives have a fitted effect of over 60% in size
# Sequence of Cytochrome P450 2D6 (Homo sapiens) (P10635 whole entry, looked up): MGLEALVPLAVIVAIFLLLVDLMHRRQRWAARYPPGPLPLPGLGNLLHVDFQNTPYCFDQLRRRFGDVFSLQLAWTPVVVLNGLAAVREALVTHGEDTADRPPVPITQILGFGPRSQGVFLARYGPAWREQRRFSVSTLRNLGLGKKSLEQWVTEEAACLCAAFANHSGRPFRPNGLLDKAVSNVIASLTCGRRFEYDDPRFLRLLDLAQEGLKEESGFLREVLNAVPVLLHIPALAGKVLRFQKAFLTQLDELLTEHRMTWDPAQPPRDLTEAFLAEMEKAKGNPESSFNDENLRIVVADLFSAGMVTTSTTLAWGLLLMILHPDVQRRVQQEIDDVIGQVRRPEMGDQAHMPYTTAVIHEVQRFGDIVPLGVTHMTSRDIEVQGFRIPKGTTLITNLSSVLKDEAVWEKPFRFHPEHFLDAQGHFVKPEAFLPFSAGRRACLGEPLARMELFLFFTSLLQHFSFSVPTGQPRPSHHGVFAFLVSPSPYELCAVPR
# In short: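 Human CYP2D6 (5 nM) with 30 uM Luciferin-ME EGE (at Km) in 100 mM KPO4, compound preincubated 10 min, then NADPH regeneration system for 60 min at room temperature. Luciferin read by luminescence; normalized to 1.43 uM quinidine.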
# CP194 = assay: qHTS profiling for inhibitors of Plasmodium falciparum proliferation (AID 504749); also: nearly all actives have a fitted effect of over 60% in size; also: potency is read from the fitted curve at half-maximal effect; details: P. falciparum in erythrocytes, SYBR Green DNA, 72 h; series mostly up to 12.8 µM
# In short: as §1
# CP291 = assay: as above; details: P. falciparum in erythrocytes, SYBR Green DNA, 72 h; series mostly up to 12.8 µM
# In short: as §1
# CP203 = assay: as above; details: P. falciparum in erythrocytes, SYBR Green DNA, 72 h; series mostly up to 12.8 µM
# In short: as §1
# GB4 = assay: as above; details: P. falciparum in erythrocytes, SYBR Green DNA, 72 h; series mostly up to 12.8 µM
# In short: as §1
# [8] = biological target: Cytochrome P450 3A4 (Homo sapiens) (UniProt P08684); assay: qHTS Assay for Inhibitors and Substrates of Cytochrome P450 3A4 (AID 884); also: nearly all actives have a fitted effect of over 50% in size
# In short: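 20 nM human CYP3A4 with 25 uM Luciferin-PPXE (at KM) in 200 mM KPO4, preincubated 10 min with compound; NADPH regeneration started a 60 min RT reaction. Luciferin detected by luminescence, normalized to 57 uM ketoconazole as full inhibition.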
structure (smiles),measurement,setting,value
Cc1cccc(C)c1NC(=O)[C@H](C)N,outcome,[1],inactive
same,Potency,[2],inactive
same,Potency,CP286,inactive
same,Potency,CP335,inactive
same,Potency,P93_24,inactive
same,Potency,P94_40,inactive
same,Potency,PAD,inactive
same,Potency,TAB109,inactive
CS(=O)(=O)Nc1cccc(-c2nc(Nc3ccccc3)c3ccccc3n2)c1,Potency,[3],794 nM (active)
same,Potency,[4],inactive
same,activation,[5],6.74%
same,Potency,[6],inactive
COc1cc2nc(N3CCN(C(=O)[C@@H]4COc5ccccc5O4)CC3)nc(N)c2cc1OC,Potency,[3],inactive
same,Potency,[2],inactive
same,Potency,DIV14,13.5 µM (active)
same,Potency,DIV17,6.75 µM (active)
C[C@H](N[C@@H](C)COc1ccccc1)[C@H](O)c1ccc(O)cc1,Potency,[7],316 nM (active)
same,outcome,[1],inactive
same,Potency,[2],1.55 µM (active)
same,Potency,CP194,inactive
same,Potency,CP286,inactive
same,Potency,CP291,inactive
same,Potency,CP335,inactive
same,Potency,P93_24,inactive
same,Potency,P94_40,inactive
same,Potency,PAD,inactive
same,Potency,TAB109,inactive
CS(=O)(=O)c1ccc([C@H](O)[C@H](CF)NC(=O)C(Cl)Cl)cc1,outcome,[1],inactive
Cn1nnnc1SCC1=C(C(=O)O)N2C(=O)[C@@H](NC(=O)[C@@H](O)c3ccccc3)[C@@H]2SC1,outcome,[1],inactive
same,Potency,CP194,inactive
same,Potency,CP203,inactive
same,Potency,CP286,inactive
same,Potency,CP335,inactive
same,Potency,DIV14,inactive
same,Potency,DIV17,inactive
same,Potency,GB4,inactive
same,Potency,P93_24,inactive
same,Potency,P94_40,inactive
same,Potency,PAD,inactive
same,Potency,TAB109,inactive
CC(=C(CCOP(=O)(O)O)SC(=O)c1ccccc1)N(C=O)Cc1cnc(C)nc1N,Potency,[6],inactive
same,outcome,[1],inactive
same,Potency,[2],inactive
same,Potency,CP194,inactive
same,Potency,CP203,inactive
same,Potency,CP286,inactive
same,Potency,CP291,inactive
same,Potency,CP335,inactive
same,Potency,DIV14,inactive
same,Potency,DIV17,inactive
same,Potency,GB4,inactive
same,Potency,P93_24,inactive
same,Potency,P94_40,inactive
same,Potency,PAD,inactive
same,Potency,TAB109,inactive
COc1cc2nc(N3CCN(C(=O)[C@@H]4CCCO4)CC3)nc(N)c2cc1OC,outcome,[1],inactive
same,Potency,[2],inactive
same,Potency,CP194,inactive
same,Potency,CP203,inactive
same,Potency,CP286,inactive
same,Potency,CP291,inactive
same,Potency,CP335,inactive
same,Potency,DIV14,inactive
same,Potency,DIV17,inactive
same,Potency,GB4,inactive
same,Potency,P93_24,inactive
same,Potency,P94_40,inactive
same,Potency,PAD,inactive
same,Potency,TAB109,inactive
CC[N+](CC)(CC)CC[C@](O)(c1ccccc1)C1CCCCC1,Potency,[3],inactive
same,Potency,[7],20 nM (active)
same,Potency,[2],inactive
same,Potency,CP194,inactive
same,Potency,CP203,inactive
same,Potency,CP335,inactive
same,Potency,DIV17,inactive
same,Potency,GB4,inactive
same,Potency,P93_24,inactive
same,Potency,P94_40,inactive
same,Potency,PAD,inactive
same,Potency,TAB109,inactive
C[C@@H]1O[C@H](O[C@@H]2\C=C/C=C\C=C/C=C\C[C@H](C)OC(=O)/C=C\[C@H]3O[C@@H]3C[C@H](O)C[C@]3(O)C[C@@H](O)[C@@H](C(=O)O)[C@H](C2)O3)[C@@H](O)[C@H](N)[C@@H]1O (stereo in doubt),outcome,[1],inactive
same,Potency,[2],inactive
same,Potency,CP194,inactive
same,Potency,CP203,inactive
same,Potency,CP286,inactive
same,Potency,CP291,inactive
same,Potency,CP335,inactive
same,Potency,DIV14,inactive
same,Potency,DIV17,inactive
same,Potency,GB4,inactive
same,Potency,P93_24,inactive
same,Potency,P94_40,inactive
same,Potency,PAD,inactive
same,Potency,TAB109,inactive
C#C[C@@]1(O)CC[C@@H]2[C@@H]3CCC4=CC(=O)CC[C@@H]4[C@H]3CC[C@]21CC,Potency,[3],inactive
C1CCN2C[C@@H]3C[C@@H](CN4CCCC[C@H]34)[C@H]2C1,outcome,[1],inactive
same,Potency,CP194,inactive
same,Potency,CP203,inactive
same,Potency,CP286,inactive
same,Potency,CP291,inactive
same,Potency,CP335,inactive
same,Potency,DIV14,inactive
same,Potency,DIV17,inactive
same,Potency,GB4,inactive
same,Potency,P93_24,inactive
same,Potency,P94_40,inactive
same,Potency,PAD,inactive
same,Potency,TAB109,inactive
CC(=O)CC(=O)[C@@]1(O)CC[C@@H]2[C@@H]3C=C(C)C4=CC(=O)CC[C@@H]4[C@H]3CC[C@]21C,Potency,[3],inactive
same,Potency,[8],inactive
CC(=O)OCC(=O)[C@@]1(O)[C@H](C)C[C@@H]2[C@H]3CCC4=CC(=O)C=C[C@]4(C)[C@]3(F)[C@@H](O)C[C@@]21C,Potency,[3],inactive
same,Potency,[2],inactive
same,Potency,CP194,inactive
same,Potency,CP203,inactive
same,Potency,CP286,inactive
same,Potency,CP291,inactive
same,Potency,CP335,inactive
same,Potency,DIV14,inactive
same,Potency,DIV17,inactive
same,Potency,GB4,inactive
same,Potency,P93_24,inactive
same,Potency,P94_40,inactive
same,Potency,PAD,inactive
same,Potency,TAB109,inactive
C[C@@]12CC[C@H]3[C@@H](CCC4=CC(=O)CC[C@]43C)[C@H]1CC[C@H]2C(=O)CO,Potency,[3],inactive
same,outcome,[1],inactive
same,Potency,CP194,inactive
same,Potency,CP286,inactive
same,Potency,CP291,inactive
same,Potency,CP335,inactive
same,Potency,DIV17,inactive
same,Potency,GB4,inactive
same,Potency,P93_24,inactive
same,Potency,TAB109,inactive
C[N+](C)(CCCOc1ccccc1)c1ccccc1,Potency,[7],15.8 nM (active)
C=C1c2c(Cl)ccc(O)c2C(O)=C2C(=O)[C@@]3(O)C(O)=C(C(N)=O)C(=O)[C@@H](N(C)C)[C@@H]3[C@@H](O)[C@H]12,outcome,[1],inactive
same,Potency,[2],inactive
same,Potency,CP203,inactive
same,Potency,CP291,inactive
same,Potency,DIV14,inactive
same,Potency,DIV17,inactive
same,Potency,P94_40,inactive
same,Potency,PAD,inactive
COC(=O)[C@@H]1[C@@H]2C[C@H]3c4[nH]c5cc(OC)ccc5c4CCN3C[C@@H]2C[C@H](OC(=O)c2cc(OC)c(OC)c(OC)c2)[C@H]1OC,Potency,[4],inactive
